For the experiment, the system named is TYKNU. The experiment can be described thus: fractional viability relative to vehicle; TYKNU is a high-grade serous ovarian cancer line; higher = less growth inhibition. To be noted: 72 h. An outline of the steps:
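Drug treatment lasted 72 h, with cells grown at 37 °C in 5% CO2 in RPMI 1640 supplemented with 10% FBS. Beforehand, TYKNU control cells or their lentiCRISPRv2 knockout derivatives had been seeded at 500 cells per well into drug-stamped 384-well plates carrying a ~2100-compound library at 2 or 10 μM, in duplicate. Viability came from Cell Titer Glo luminescence, with averaged duplicate treatment wells normalised to duplicate control wells in the same plate position.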

[1] abbreviates: 2uM, genotype: DNM1L knockout (sgDNM1L #1).
Setting [2] is: 2uM, genotype: sgCTRLA1 (non-targeting control).
Where [3] appears, read: 10uM, genotype: DNM1L knockout (sgDNM1L #1).
[4] abbreviates: 10uM, genotype: sgCTRLA1 (non-targeting control).

The structures appear in SMILES notation. Counter-ions that a name gives are not always drawn. The full ranking holds about 2,000 compounds; the median of “fractional viability relative to vehicle” is about 0.91, and the lowest 2% start at about 0.045. This excerpt belongs to a sample that is enriched for the lowest values.

On to `C=CC(=O)Nc1cccc(Oc2nc(Nc3ccc(N4CCN(C)CC4)cc3)ncc2Cl)c1`, for which the fractional viability runs as follows: under setting [1], 0.338; under setting [2], 0.355; under setting [3], 0.157; under setting [4], 0.146.

As to `CCC(=O)Nc1cccc(Oc2nc(Nc3ccc(N4CCN(C)CC4)cc3OC)ncc2Cl)c1`, the fractional viability reads like this: under setting [1], 0.867; under setting [2], 0.981; under setting [3], 0.303; under setting [4], 0.347.

As to `C[C@@H](Nc1cc(F)cc(F)c1)c1cc(C(=O)N(C)C)cc2c(=O)cc(N3CCOCC3)oc12`, the fractional viability turned out to be 0.647 under setting [1], 0.847 under setting [2], 0.701 under setting [3] and 0.566 under setting [4].

Consider `CN(C)C/C=C/C(=O)Nc1cc2c(Nc3ccc(F)c(Cl)c3)ncnc2cc1O[C@H]1CCOC1` [Afatinib (BIBW2992) Dimaleate], for which the fractional viability runs as follows: under setting [1], 0.77; under setting [2], 0.984; under setting [3], 0.77; under setting [4], 0.767.

As to `CN(C)C/C=C/C(=O)Nc1cc2c(Nc3ccc(F)c(Cl)c3)ncnc2cc1O[C@H]1CCOC1` [Afatinib (BIBW2992)], the fractional viability under setting [1] turned out to be 0.578, the fractional viability under setting [2] was determined as 0.809, the fractional viability under setting [3] amounted to 0.0953 and the fractional viability under setting [4] came to 0.0868.

For `O=S(=O)(N=Cc1c(O)ccc2ccccc12)c1cccs1`, the fractional viability was determined as 0.71 under setting [1], 0.953 under setting [2], 0.696 under setting [3] and 0.77 under setting [4].

Consider `NC(=O)c1noc([C@H](CCCC2CCCCC2)CC(=O)NO)n1`, for which the fractional viability reads like this: under setting [1], 0.928; under setting [2], 1.03; under setting [3], 0.623; under setting [4], 0.827.

On to `CNS(=O)(=O)Nc1nccc(Cc2c(C)c3ccc(Oc4ncccn4)cc3oc2=O)c1F`, for which the fractional viability turned out to be 0.326 under setting [1], 0.304 under setting [2], 0.239 under setting [3] and 0.199 under setting [4].

As to `Cc1cc2c(F)c(Oc3ncnn4cc(OC[C@@H](C)O)c(C)c34)ccc2[nH]1`, the fractional viability runs as follows: under setting [1], 0.804; under setting [2], 0.956; under setting [3], 0.487; under setting [4], 0.469.

Regarding `COc1cc2c(Oc3ccc4[nH]c(C)cc4c3F)ncnc2cc1OCCCN1CCCC1` [Cediranib (AZD2171)], the fractional viability was 0.99 under setting [1], 0.847 under setting [2], 0.0461 under setting [3] and 0.0421 under setting [4].

Consider `COc1cc2ncnc(Nc3ccc(F)c(Cl)c3)c2cc1OCCCN1CCOCC1` [Gefitinib (ZD1839)], for which the fractional viability was found to be 1 under setting [1], 1.11 under setting [2], 0.492 under setting [3] and 0.555 under setting [4].

For the compound `Cc1ncc(CCCN(C)C)cc1Nc1ncc2c(n1)-c1ccc(C(F)(F)F)cc1NC(=S)C2`, the fractional viability worked out at 0.211 under setting [1], 0.231 under setting [2], 0.259 under setting [3] and 0.251 under setting [4].

`CC(C)(C)C[C@@H]1N[C@@H](C(=O)N[C@H]2CC[C@H](O)CC2)[C@H](c2cccc(Cl)c2F)[C@]12C(=O)Nc1cc(Cl)ccc12` displayed a fractional viability under setting [1] of 0.274, a fractional viability under setting [2] of 0.277, a fractional viability under setting [3] of 0.259 and a fractional viability under setting [4] of 0.225.

`CCN(CC)CCN(Cc1ccc(-c2ccc(C(F)(F)F)cc2)cc1)C(=O)Cn1c(SCc2ccc(F)cc2)nc(=O)c2c1CCC2`: the fractional viability under setting [1] stood at 0.329, the fractional viability under setting [2] was 0.569, the fractional viability under setting [3] was 0.0156 and the fractional viability under setting [4] came to 0.00842.

Regarding `CC(C)(C)C(=O)Nc1ccc2c(c1)C(=O)C(=O)c1ccccc1-2`, the fractional viability was 0.175 under setting [1], 0.0968 under setting [2], 0.0236 under setting [3] and 0.0127 under setting [4].

On to `CC(=O)Nc1ccccc1` [Acetanilide], for which the fractional viability was determined as 0.896 under setting [1], 1.08 under setting [2], 0.878 under setting [3] and 1.14 under setting [4].

Take `CCCc1nc(C(C)(C)O)c(C(=O)OCc2oc(=O)oc2C)n1Cc1ccc(-c2ccccc2-c2nnn[nH]2)cc1` [Olmesartan Medoxomil]: the fractional viability came out at 0.907 under setting [1], 0.929 under setting [2], 1.1 under setting [3] and 1.02 under setting [4].

As to `CC(C)(C)C#Cc1cc(N(C(=O)[C@H]2CC[C@H](C)CC2)[C@H]2CC[C@H](O)CC2)c(C(=O)O)s1` [VX-222 (VCH-222, Lomibuvir)], the fractional viability amounted to 0.983 under setting [1], 1.03 under setting [2], 0.818 under setting [3] and 0.95 under setting [4].

As for `NC(=O)c1cnc(N[C@@H]2CCCC[C@@H]2N)nc1Nc1cccc(-n2nccn2)c1`, the fractional viability under setting [1] was found to be 0.751, the fractional viability under setting [2] came out at 0.853, the fractional viability under setting [3] was determined as 0.185 and the fractional viability under setting [4] worked out at 0.142.

Turning to `Fc1ccc(CNc2ncnc3ccc(F)cc23)cc1` [Spautin-1], the fractional viability under setting [1] amounted to 0.675, the fractional viability under setting [2] came out at 0.763, the fractional viability under setting [3] was determined as 0.67 and the fractional viability under setting [4] worked out at 0.447.

For `O=C(NNc1ccccc1)c1ccncc1`, the fractional viability under setting [1] turned out to be 0.723, the fractional viability under setting [2] stood at 0.931, the fractional viability under setting [3] turned out to be 0.801 and the fractional viability under setting [4] was 0.659.

Regarding `O=C(/C=C/c1ccc2ccccc2n1)c1ccncc1`, the fractional viability runs as follows: under setting [1], 0.0494; under setting [2], 0.0683; under setting [3], 0.0258; under setting [4], 0.0162.

On to `NNC(=O)c1ccncc1` [Isoniazid], for which the fractional viability reads like this: under setting [1], 0.893; under setting [2], 1.14; under setting [3], 0.875; under setting [4], 1.06.

As to `Cc1ccc(NC(=O)Nc2cc(C(F)(F)F)ccc2F)cc1Nc1ccc2c(c1)NC(=O)/C2=C\c1ccc[nH]1`, the fractional viability was 0.873 under setting [1], 0.905 under setting [2], 0.918 under setting [3] and 0.825 under setting [4].

`CCOC(=O)c1c(CSc2ccccc2)n(C)c2cc(Br)c(O)c(CN(C)C)c12` [Arbidol HCl]: the fractional viability under setting [1] was 0.913, the fractional viability under setting [2] turned out to be 1.07, the fractional viability under setting [3] came to 0.611 and the fractional viability under setting [4] is 0.645.

As to `CCOC(=O)[C@H](CCc1ccccc1)N[C@@H](C)C(=O)N1C(=O)N(C)C[C@H]1C(=O)O` [Imidapril HCl], the fractional viability is, setting by setting: under setting [1], 0.976; under setting [2], 1.1; under setting [3], 0.958; under setting [4], 1.17.

As for `CC(C)C[C@H](NC(=O)CNC(=O)c1cc(Cl)ccc1Cl)B1OC(=O)C(CC(=O)O)(CC(=O)O)O1`, the fractional viability runs as follows: under setting [1], 0.13; under setting [2], 0.0935; under setting [3], 0.0814; under setting [4], 0.0756.

On to `COc1cccc2c1C(=O)c1c(O)c3c(c(O)c1C2=O)C[C@@](O)(C(C)=O)C[C@@H]3O[C@H]1C[C@H](N)[C@H](O)[C@H](C)O1` [Daunorubicin HCl], for which the fractional viability under setting [1] was 0.392, the fractional viability under setting [2] came to 0.254, the fractional viability under setting [3] stood at 0.0554 and the fractional viability under setting [4] was determined as 0.0241.

For the compound `CC(=O)[C@]1(O)Cc2c(O)c3c(c(O)c2[C@@H](O[C@H]2C[C@H](N)[C@H](O)[C@H](C)O2)C1)C(=O)c1ccccc1C3=O` [Idarubicin HCl], the fractional viability under setting [1] was determined as 0.362, the fractional viability under setting [2] amounted to 0.165, the fractional viability under setting [3] is 0.042 and the fractional viability under setting [4] turned out to be 0.021.

For the compound `COc1cccc2c1C(=O)c1c(O)c3c(c(O)c1C2=O)C[C@@](O)(C(=O)CO)C[C@@H]3O[C@H]1C[C@H](N)[C@H](O)[C@H](C)O1` [Doxorubicin (Adriamycin)], the fractional viability is, setting by setting: under setting [1], 0.377; under setting [2], 0.212; under setting [3], 0.437; under setting [4], 0.323.

The values are drawn from the supplement of paper PMC5919970.
